Data published in PubChem BioAssay.
The source made the active and inactive calls.

Tests used:
[1] = small molecules captured by biotinylated probe aFSTL3 – biochemical, small-molecule microarray, fluorescence 635/667, stem cell growth factor project, primary screen (AID 1064); conditions: higher = more signal;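 further: measures binding of the biotinylated anti-FSTL3 antibody to printed compounds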
[2] = binders from COS7 lysate, DM2A8 probe, primary screen, torsin A project, cell lysate, small-molecule microarray, fluorescence 635/667 (AID 1065); conditions: higher = more signal, COS7 lysate expressing mutant human TOR1A
[3] = small molecules captured by biotinylated probe aFGF2 – biochemical, small-molecule microarray, fluorescence 635/667, stem cell growth factor project, primary screen (AID 1067); conditions: higher = more signal;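 further: measures binding of biotinylated aFGF2 protein to printed compounds on slides; z-score merges feature fluorescence and signal-to-noise across triplicate slides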
[4] = small molecules captured by biotinylated probe aFGF10 – biochemical, small-molecule microarray, fluorescence 635/667, stem cell growth factor project, primary screen (AID 1071); conditions: higher = more signal;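 further: score merges 667 nm spot intensity and signal to noise from triplicate slides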
[5] = target: Neurogenic locus notch homolog protein 2 (Homo sapiens) (UniProt Q04721); assay: small molecules binding Notch2 protein – biochemical, small-molecule microarray, 635 nm fluorescence, stem cell growth factors, primary screen (AID 1073); conditions: higher = more signal
[6] = target: Pro-neuregulin-1, membrane-bound isoform (Homo sapiens) (UniProt Q02297); assay: small molecules binding neuregulin-1 protein – biochemical, small-molecule microarray, fluorescence 635/667, psychiatric disease protein project, primary screen (AID 1075); conditions: NRG1 binding, 635 nm fluorescence, higher = more signal;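 further: score combines 667 nm spot fluorescence with signal to noise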
[7] = system: Neuregulin-1 EGF-like domain; assay: small molecules binding NRG1 EGF domain – biochemical, small-molecule microarray, 635 nm fluorescence, primary screen (AID 1081); conditions: higher = more signal;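 further: binding of the protein to compounds printed on small-molecule microarray slides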
[8] = FRG1 expression reporter modulators in myotubes – cell-based, C2C12 myotubes, firefly/Renilla luciferase, luminescence, FRG1 inhibition for FSHD, primary screen (AID 1084); conditions: FRG1 promoter luciferase, higher = more signal, called active from +8 up or from −8 down
[9] = small molecules captured by biotinylated probe aFST – biochemical, small-molecule microarray, fluorescence 635/667, stem cell growth factor project, primary screen (AID 1086); conditions: higher = more signal;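 further: score merges 667 nm fluorescence with signal-to-noise of each printed compound spot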
[10] = binders of probe aHhip on microarray, primary screen, stem cell growth factor project, biochemical, small-molecule microarray, fluorescence 635/667 (AID 1087); conditions: higher = more signal;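 further: score merges spot fluorescence at 667nm with spot signal to noise ratio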
[11] = system: PRMT1 (protein arginine N-methyltransferase 1); assay: small molecules binding arginine methyltransferase PRMT1 – biochemical, small-molecule microarray, 635 nm fluorescence, primary screen (AID 1088); conditions: higher = more signal;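 further: binding of Prmt1 protein to compounds spotted on small-molecule microarray slides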
[12] = growth effects on S. cerevisiae YJM789 – YJM789 clinical isolate, OD600, 24 h, basal, primary screen (AID 1089); conditions: higher = more signal, called active from +8 up or from −8 down;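 further: growth of clinical yeast isolate S. cerevisiae YJM 789 seeded 1000 cells per well; test concentration not given here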
[13] = S. pombe growth modifiers, basal conditions – strain 972, OD600, 24 h, no modulator, primary screen (AID 1090);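 further: basal condition with compound alone and no growth modifier present; test concentration not given here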; conditions: S. pombe 972 growth, higher = more signal, called active from +8 up or from −8 down
[14] = budding yeast growth modifiers under rapamycin – strain BY4716, OD600, 96 h, primary screen (AID 1091); further: test concentration not given here; conditions: S. cerevisiae BY4716 + rapamycin, higher = more signal, called active from +8 up or from −8 down
[15] = target: Torsin-1A-interacting protein 2 (Homo sapiens) (UniProt Q8NFQ8); assay: small molecules binding lysate-expressed LULL1 – cell lysate, human LULL1 lysate, 635/667 nm fluorescence, primary screen (AID 1092); conditions: small-molecule microarray, hLULL1 lysate binding, 635 nm fluorescence; higher = more signal;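 further: probe is lysate of COS7 cells overexpressing human LULL1; score merges per-feature 667 nm fluorescence with signal-to-noise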
[16] = optical density change of DRC41 E. coli – strain DRC41, OD650, 24 h, E. coli filamentation project, primary screen (AID 1093);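 further: MC1000 strain lacking acrAB efflux and sulA so SOS filamentation is blocked; test concentration not given here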; conditions: E. coli DRC41 growth, higher = more signal, called active from +8 up or from −8 down
[17] = probe aLefty2 binding to arrayed compounds – biochemical, biotinylated probe, 635/667 nm fluorescence, primary screen (AID 1094); conditions: small-molecule microarray, higher = more signal;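 further: score merges spot fluorescence near 667 nm with spot signal-to-noise ratio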
[18] = system: Noggin (protein binding on small-molecule microarray); assay: small molecules binding Noggin protein – biochemical, 635/667 nm fluorescence, primary screen (AID 1095); conditions: 635 nm fluorescence, higher = more signal;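 further: score merges 667 nm feature fluorescence with signal to noise over triplicate slides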
[19] = target: Neurogenic locus notch homolog protein 3 (Homo sapiens) (UniProt Q9UM47); assay: small molecules binding NOTCH3 protein – biochemical, 635/667 nm fluorescence, primary screen (AID 1096); conditions: small-molecule microarray, 635 nm fluorescence, higher = more signal
[20] = probe aEGFR binding to arrayed compounds – biochemical, biotinylated probe, 635/667 nm fluorescence, primary screen (AID 1097); conditions: small-molecule microarray, higher = more signal;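 further: probe is a biotinylated anti-EGFR antibody binding compounds printed on slides; score combines fluorescence near 667 nm and signal to noise of each spot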

Pro-neuregulin-1, membrane-bound isoform (Homo sapiens), sequence (Q02297 whole entry, looked up, the tested form may be a part, canonical isoform): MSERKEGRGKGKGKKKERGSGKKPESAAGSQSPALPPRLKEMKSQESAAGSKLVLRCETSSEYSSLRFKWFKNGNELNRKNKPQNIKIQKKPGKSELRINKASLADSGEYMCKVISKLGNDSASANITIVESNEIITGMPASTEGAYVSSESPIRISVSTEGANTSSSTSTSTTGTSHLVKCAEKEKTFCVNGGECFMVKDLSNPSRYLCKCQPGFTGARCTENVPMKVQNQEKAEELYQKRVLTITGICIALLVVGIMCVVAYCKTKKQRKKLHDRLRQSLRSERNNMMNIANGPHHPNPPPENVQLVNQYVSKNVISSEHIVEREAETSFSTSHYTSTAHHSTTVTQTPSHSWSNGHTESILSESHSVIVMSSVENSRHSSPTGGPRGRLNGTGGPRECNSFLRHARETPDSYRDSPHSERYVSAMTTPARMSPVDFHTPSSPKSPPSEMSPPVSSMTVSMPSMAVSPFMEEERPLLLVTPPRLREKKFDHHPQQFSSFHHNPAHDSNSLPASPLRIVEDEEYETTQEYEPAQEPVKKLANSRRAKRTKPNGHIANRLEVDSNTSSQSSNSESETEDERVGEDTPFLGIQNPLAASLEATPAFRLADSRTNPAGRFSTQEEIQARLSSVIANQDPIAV
Torsin-1A-interacting protein 2 (Homo sapiens), sequence (Q8NFQ8 whole entry, looked up): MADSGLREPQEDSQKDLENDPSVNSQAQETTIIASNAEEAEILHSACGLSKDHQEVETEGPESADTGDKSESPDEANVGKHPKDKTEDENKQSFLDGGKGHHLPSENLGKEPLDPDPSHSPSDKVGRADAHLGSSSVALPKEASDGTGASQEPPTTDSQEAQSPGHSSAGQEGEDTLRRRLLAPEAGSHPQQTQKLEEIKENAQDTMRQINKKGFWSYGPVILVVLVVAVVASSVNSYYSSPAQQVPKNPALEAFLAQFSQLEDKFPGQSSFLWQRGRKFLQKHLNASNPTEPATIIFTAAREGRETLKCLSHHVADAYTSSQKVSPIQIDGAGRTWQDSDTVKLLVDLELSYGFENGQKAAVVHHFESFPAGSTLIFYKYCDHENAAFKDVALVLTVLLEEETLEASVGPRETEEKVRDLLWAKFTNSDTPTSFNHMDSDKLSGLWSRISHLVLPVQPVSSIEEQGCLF
Neurogenic locus notch homolog protein 2 (Homo sapiens), sequence (Q04721 whole entry, looked up, canonical isoform): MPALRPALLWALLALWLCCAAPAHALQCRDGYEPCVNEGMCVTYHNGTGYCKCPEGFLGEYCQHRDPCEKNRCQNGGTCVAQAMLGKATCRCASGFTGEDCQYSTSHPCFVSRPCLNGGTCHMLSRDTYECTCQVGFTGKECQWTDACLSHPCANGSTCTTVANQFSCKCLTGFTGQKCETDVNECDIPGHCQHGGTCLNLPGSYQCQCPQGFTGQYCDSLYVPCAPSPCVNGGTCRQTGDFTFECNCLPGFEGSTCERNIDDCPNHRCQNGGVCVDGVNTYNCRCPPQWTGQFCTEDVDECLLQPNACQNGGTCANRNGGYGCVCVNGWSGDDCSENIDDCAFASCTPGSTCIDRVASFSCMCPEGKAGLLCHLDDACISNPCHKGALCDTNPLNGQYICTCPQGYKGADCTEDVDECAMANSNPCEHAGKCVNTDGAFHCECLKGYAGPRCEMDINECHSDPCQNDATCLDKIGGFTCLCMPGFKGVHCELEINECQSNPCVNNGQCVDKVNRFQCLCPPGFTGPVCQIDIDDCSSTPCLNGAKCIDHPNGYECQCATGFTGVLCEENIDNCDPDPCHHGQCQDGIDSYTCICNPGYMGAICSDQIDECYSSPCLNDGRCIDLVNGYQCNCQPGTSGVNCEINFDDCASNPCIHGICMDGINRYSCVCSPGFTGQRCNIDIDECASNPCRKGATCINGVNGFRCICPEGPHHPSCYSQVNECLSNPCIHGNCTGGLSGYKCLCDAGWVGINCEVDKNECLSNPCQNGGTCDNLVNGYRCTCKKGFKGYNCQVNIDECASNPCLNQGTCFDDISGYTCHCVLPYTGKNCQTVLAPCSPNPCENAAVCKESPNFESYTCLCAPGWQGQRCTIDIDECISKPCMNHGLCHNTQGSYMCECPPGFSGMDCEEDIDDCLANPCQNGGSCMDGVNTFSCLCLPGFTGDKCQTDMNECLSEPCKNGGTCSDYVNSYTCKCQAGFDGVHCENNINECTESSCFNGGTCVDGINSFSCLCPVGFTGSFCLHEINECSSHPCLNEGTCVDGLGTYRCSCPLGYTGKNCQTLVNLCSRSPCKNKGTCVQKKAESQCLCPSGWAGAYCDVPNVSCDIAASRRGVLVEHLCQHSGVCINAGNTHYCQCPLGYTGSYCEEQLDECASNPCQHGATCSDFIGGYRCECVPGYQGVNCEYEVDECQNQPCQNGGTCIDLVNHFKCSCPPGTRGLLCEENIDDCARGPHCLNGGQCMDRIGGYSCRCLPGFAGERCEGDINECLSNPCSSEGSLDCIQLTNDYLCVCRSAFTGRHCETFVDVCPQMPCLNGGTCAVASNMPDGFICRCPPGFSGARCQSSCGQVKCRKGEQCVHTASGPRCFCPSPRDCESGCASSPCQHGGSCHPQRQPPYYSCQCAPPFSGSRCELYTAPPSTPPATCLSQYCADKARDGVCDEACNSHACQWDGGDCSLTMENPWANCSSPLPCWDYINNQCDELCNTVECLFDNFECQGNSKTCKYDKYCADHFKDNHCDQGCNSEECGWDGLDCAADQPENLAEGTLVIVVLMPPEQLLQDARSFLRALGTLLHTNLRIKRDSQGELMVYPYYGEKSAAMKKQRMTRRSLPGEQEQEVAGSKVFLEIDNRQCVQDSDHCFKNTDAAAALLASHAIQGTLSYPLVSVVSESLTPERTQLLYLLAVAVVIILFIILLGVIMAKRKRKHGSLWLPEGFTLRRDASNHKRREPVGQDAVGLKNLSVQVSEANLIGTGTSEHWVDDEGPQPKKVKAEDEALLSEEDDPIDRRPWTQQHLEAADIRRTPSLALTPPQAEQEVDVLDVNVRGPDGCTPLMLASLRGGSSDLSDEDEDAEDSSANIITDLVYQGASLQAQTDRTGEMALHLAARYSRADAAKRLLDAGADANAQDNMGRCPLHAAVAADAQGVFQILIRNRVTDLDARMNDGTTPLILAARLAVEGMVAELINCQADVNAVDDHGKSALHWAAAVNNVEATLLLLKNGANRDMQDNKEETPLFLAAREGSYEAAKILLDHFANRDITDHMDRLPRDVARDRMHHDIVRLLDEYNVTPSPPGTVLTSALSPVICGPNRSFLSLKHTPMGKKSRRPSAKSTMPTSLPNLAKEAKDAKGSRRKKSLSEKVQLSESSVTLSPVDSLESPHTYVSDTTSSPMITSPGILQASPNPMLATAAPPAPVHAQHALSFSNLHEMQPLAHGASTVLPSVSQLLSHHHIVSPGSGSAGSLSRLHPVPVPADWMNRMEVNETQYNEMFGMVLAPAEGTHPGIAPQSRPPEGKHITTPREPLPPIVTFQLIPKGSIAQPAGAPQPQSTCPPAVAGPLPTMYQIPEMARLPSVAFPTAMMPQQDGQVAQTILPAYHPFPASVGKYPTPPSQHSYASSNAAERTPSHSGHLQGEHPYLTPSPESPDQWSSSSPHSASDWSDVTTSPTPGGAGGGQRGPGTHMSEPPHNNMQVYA

Compound | composite z-score [1] | composite z-score [2] | composite z-score [3] | composite z-score [4] | composite z-score [5] | composite z-score [6] | composite z-score [7] | z-score [8] | composite z-score [9] | composite z-score [10] | composite z-score [11] | z-score [12] | z-score [13] | z-score [14] | composite z-score [15] | z-score [16] | composite z-score [17] | composite z-score [18] | composite z-score [19] | composite z-score [20]
CCOC(=O)CCN1C(=O)[C@H]2[C@H]3[C@H](O)[C@H](O)CC(=NNC(=O)OCC)[C@H]3CC[C@H]2C1=O | -0.264 | 0.345 | -0.162 | -0.188 | -0.752 | 0.189 | 0.54 | 0.115 (inactive) | 0.0166 | -0.0237 | 0.0158 | 0.654 (inactive) | -1.45 (inactive) | 0.305 (inactive) | 0.0756 | -0.637 (inactive) | -0.139 | 0.412 | -0.818 | -0.12
CCN1C(=O)[C@H]2[C@H]3[C@H](O)[C@H](O)CC(=NOC[C@@H](O)COCc4ccco4)[C@H]3CC[C@H]2C1=O | -0.905 | 2.38 | -0.318 | -1.68 | -0.886 | -0.502 | 0.456 | -0.172 (inactive) | -0.104 | 0.0578 | 1.21 | -0.0365 (inactive) | -0.258 (inactive) | -0.0439 (inactive) | 0.327 | 0.316 (inactive) | -0.339 | 1.79 | 0.0738 | -0.099
C=CC[C@@H]1C=C[C@H](Oc2ccc(C)cc2)[C@@H](COC(=O)NCc2cccc3ccccc23)O1 | -0.406 | 0.012 | -0.144 | 0.655 | -0.141 | 0.528 | 0.724 | -0.446 (inactive) | -0.174 | -0.251 | 0.261 | 0.697 (inactive) | -0.341 (inactive) | 0.774 (inactive) | 0.557 | -0.61 (inactive) | -0.116 | 0.725 | -0.0971 | -0.136
COc1ccc(COC(=O)NN=C2C[C@@H](O)[C@@H](O)[C@@H]3[C@@H]4C(=O)N(Cc5ccccc5)C(=O)[C@@H]4CC[C@@H]23)cc1 | -0.512 | -0.0209 | -0.0286 | 0.291 | 0.383 | -0.271 | -0.214 | 0.364 (inactive) | 0.268 | 0.0183 | 0.166 | 0.712 (inactive) | 0.304 (inactive) | -0.0766 (inactive) | 0.105 | 0.555 (inactive) | -0.0873 | 0.123 | 0.724 | -0.0868
C=C(C)C(=O)OC[C@H]1CN2[C@@H](CC[C@@H](C)[C@@H]2c2ccc(Br)cc2)C(=O)O1 | -0.223 | 0.123 | -0.166 | 0.113 | -0.283 | 0.199 | 0.0297 | 0.402 (inactive) | -0.155 | -0.0618 | 0.164 | 0.0739 (inactive) | -3.38 (inactive) | -0.424 (inactive) | 0.162 | 0.436 (inactive) | -0.166 | 0.195 | -0.775 | -0.144
CC(C)=CCCC(C)=CCON=C1C[C@@H](O)[C@@H](O)[C@@H]2[C@@H]3C(=O)N(Cc4ccc5c(c4)OCO5)C(=O)[C@@H]3CC[C@H]12 | -0.386 | -0.203 | -0.0687 | 0.584 | 1.18 | 0.78 | 0.615 | 0.34 (inactive) | 0.416 | -0.272 | 1.44 | 0.329 (inactive) | 0.197 (inactive) | -0.251 (inactive) | 1.93 | 0.103 (inactive) | -0.166 | 0.564 | 0.907 | -0.0271
CCCNC(=O)OC[C@H]1O[C@H](CCON=C2c3cc(OC)ccc3O[C@H](c3cccc(OC)c3)[C@H]2O)C=C[C@@H]1Oc1ccc(OC)cc1 | -0.231 | 0.768 | -0.0647 | 0.884 | 1.17 | 0.64 | 0.93 | 0.446 (inactive) | 0.167 | -0.0237 | 0.799 | -0.409 (inactive) | 0.464 (inactive) | 0.479 (inactive) | 0.972 | 0.8 (inactive) | 0.451 | 0.716 | 0.468 | 0.0897
CCOC(=O)CCN1C(=O)[C@H]2[C@H]3[C@H](O)[C@H](O)CC(=NNC(=O)OCc4ccccc4)[C@H]3CC[C@H]2C1=O | -0.594 | 1.05 | -0.133 | -0.884 | -0.871 | -1.03 | -1.43 | -0.695 (inactive) | 0.138 | -0.0632 | -0.0993 | -0.756 (inactive) | 0.59 (inactive) | -0.596 (inactive) | -1.53 | -0.287 (inactive) | -0.0515 | 0.608 | 0.032 | -0.103
CO[C@@H](C(C)C)[C@@H](C)C1OC(=O)CC1O (stereo not given in full) | -0.156 | -0.126 | -0.15 | 0.0406 | -0.402 | -0.361 | 0.625 | 0.35 (inactive) | -0.192 | -0.0193 | -0.255 | 0.0031 (inactive) | 0.0183 (inactive) | -0.582 (inactive) | 0.338 | 0.457 (inactive) | -0.161 | -0.614 | -0.716 | -0.195
